# Reference: PubChem BioAssay (Tox21)
# Results filed as inconclusive are left out. Values without a mark were called inactive. The source made the active and inactive calls. Calls follow the shape of the dose curve; as a rule, active = well fitted inhibition curve with a large enough effect in the repeat runs; inconclusive = weak or mixed curves, or effect the other way; inactive = no such curve, though single readings can be large or run the other way. Where a SMILES comes first, the peptide text is derived from it. [ ]: non-standard residue; d: D form. pGlu = O=C1CC[C@@H](C(=O)O)N1
# Test: qHTS assay to identify small molecule antagonists of the retinoic acid receptor (RAR) signaling pathway (AID 1159552; also: nearly all actives have a fitted effect of over 50% in size)
# Settings: C3RL4 RARE luciferase reporter, retinol-stimulated, 6 h; series mostly up to 92.4 µM; activity, negative = inhibition: at the top concentration
# Source text: National Center for Advancing Translational Sciences [NCATS]
# NIH Chemical Genomics Center [NCGC]
# U.S. Environmental Protection Agency [EPA]
# National Institutes of Environmental Health Sciences [NIEHS]
# National Toxicology Program [NTP]
# U.S. Food and Drug Administration [FDA]
# All-trans Retinoic acid (atRA) is the potent natural metabolite of retinol and plays an important role in normal embryonic development and maintenance of cellular phenotype in adult animals. atRA is the activating ligand for the retinoic acid receptors (RARs) which form heterodimers with retinoid X receptors (RXRs) on the retinoic acid response element (RARE). Through activation of the RAR/RXRs nuclear receptors, atRA regulates the transcription of a large number of protein-coding genes and regulatory RNAs. Intracellular levels of atRA are controlled by the retinol signaling pathway (RSP) that regulates the biosynthesis and catabolism of atRA to maintain physiological levels. Chemicals that interfere with the RSP can cause abnormal intracellular levels of atRA and therefore are potential developmental toxicants. To assess compounds for the potential adverse effect on embryonic development through interfering with retinol signaling, a cell-based RARE luciferase reporter gene assay was used. C3RL4 cell line (OARSA/CFSAN/FDA, Laurel, MD) was used to screen Tox21 10K compound library for identifying inhibitors of the RSP.
# Tox21 Assay Protocol Summary:
# C3RL4 cells were seeded at 1,000/well in 4 uL of assay medium into white solid 1,536-well tissue culture plates (Greiner Bio-One North America Inc. Monroe, NC) using a Multidrop Combi (Thermo Scientific, Waltham, MA) dispenser. After incubation at 37 C and 5% CO2 for an overnight, 23 nL of compounds dissolved in DMSO, positive control or DMSO only were transferred by a Pintool station (Kalypsys, San Diego, CA). One ul of 1 uM (final concentration) of Retinol was added right after the compound addition by using a Flying Reagent Dispenser (FRD) (Aurora Discovery, San Diego, CA). After 6 hr incubation at 37 C and 5% CO2, 5 uL of Amplite Luciferase reagent (AAT Bioquest Inc. Sunnyvale, CA) was added to each assay plate using an FRD. Luminescence was quantified on a ViewLux plate reader (PerkinElmer, Waltham, MA) after 30 min incubation at room temperature.
# % is scaled to controls: 0 for no effect and ±100 for the full control effect; potency is read from the fitted curve at half-maximal effect.
Compound,"activity, negative = inhibition",Potency
CCCCCCCC1CCCC1=O (stereo not given),-7.25%,–
CC1=NN(c2cc(S(=O)(=O)O)ccc2Cl)C(=O)C1N=Nc1ccccc1 (stereo not given),-6.33%,–
CCNC(=O)[C@@H]1CCCN1C(=O)[C@H](CCCN=C(N)N)NC(=O)[C@H](CC(C)C)NC(=O)CNC(=O)[C@H](Cc1ccc(O)cc1)NC(=O)[C@H](CO)NC(=O)[C@H](Cc1c[nH]c2ccccc12)NC(=O)[C@H](Cc1cnc[nH]1)NC(=O)[C@@H]1CCC(=O)N1 ([pGlu]HWSYGLRP-NHEt),1.98% [at 42.5 µM],–
COC(=O)Nc1ccc(Cl)c(Cl)c1,30.1%,–
CC1OC1C1CCC2(C)OC2C1 (stereo not given),-0.864%,–
CCNS(=O)(=O)c1ccc(C)cc1,40.5%,–
NC(N)=NCCN1CCCCCCC1,16.3% [at 0.349 µM],–
C[C@H]1C[C@H]2[C@@H]3CCC4=CC(=O)C=C[C@]4(C)[C@H]3C(=O)C[C@]2(C)[C@@]1(O)C(=O)CO,-3.37% [at 42.5 µM],–
CC(C)COC(=O)c1ccc(N)cc1,102% [at 42.5 µM],–
O=S(=O)(O)c1cccc(S(=O)(=O)O)c1,-0.224%,–
COCCOC[C@H](CC1(C(=O)NC2CCC(C(=O)O)CC2)CCCC1)C(=O)Oc1ccc2c(c1)CCC2 (stereo not given in full),2.99%,–
CC(C)=CCC/C(C)=C/C#N,31.7%,–
c1ccc(CCc2ccccc2)cc1,-1.42%,–
CCOC(=O)C1=NOC(c2ccccc2)(c2ccccc2)C1,2.37%,–
O=C1c2ccccc2C(=O)c2cc(O)ccc21,117%,–
CCOC(=O)CCC(=O)OCC,2.94%,–
O=C(c1ccccc1O)c1ccccc1O,10.3%,–
CCCCOCCOC(=O)CCCCCCCCC(=O)OCCOCCCC,18.9%,–
CC(CC=O)CC(C)(C)C (stereo not given),61.1%,–
O=C(O)CC(C(=O)O)S(=O)(=O)O (stereo not given),7.23%,–

Compound,"activity, negative = inhibition",Potency
c1ccc2sc(SN3CCOCC3)nc2c1,70.9% [at 42.5 µM],–
CC(C)(C)c1ccc(-c2ccc(C(C)(C)C)cc2)cc1,17.3%,–
Nc1ccccn1,59.5%,–
Cc1ccccc1N=C(N)N=C(N)N,12.7%,–
CC(C)(C)OC(=O)c1cccc(N)c1,57.2%,–
CN(C)CCCCCCN(C)C,-0.19%,–
CNC(=O)Nc1ccc(Cl)c(Cl)c1,21.4%,–
CN1CCN(c2cc3c(nn2)Oc2ccccc2N3C)CC1,162% [at 19 µM],–
C=CC(=O)OCCCl,10.5%,–
Cc1ccc(-c2ccccc2C#N)cc1,43.8% [at 42.5 µM],–
CC(=O)Nc1ccc(OCC(O)CNC(C)C)cc1 (stereo not given),0.755% [at 42.5 µM],–
CC1CCC(CO)CC1 (stereo not given),5.91%,–
CC(=O)c1cnccn1,-0.291%,–
CCN(CC#N)c1cccc(C)c1,7.08%,–
CC(C)c1ccc2ncccc2c1,28.5%,–
O=Cc1cccc(Br)c1,44.9%,–
CC12CCC(C(=O)C1=O)C2(C)C (stereo not given),44.8%,–
O=C1CCCCCCCCCCCCCCO1,18.3%,–
COC(=O)C1=C(C)NC(C)=C(C(=O)OC(C)C)C1c1cccc2nonc12 (stereo not given),–,21.1 µM (active)
CCC(C)(CN(C)C)OC(=O)c1ccccc1 (stereo not given),-4.65% [at 42.5 µM],–
